Data on seven molecules can be found in PubChem BioAssay (NCI).

The panel holds about 83,000 compounds, 20% with a hit somewhere; the sample as a whole holds those more often.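 Note: values are percent growth. 100 is the growth of untreated cells, values between 100 and 0 indicate rising inhibition; between -100 and 0 indicates cell death.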 Values without a mark were called inactive. Activity calls are given as the source filed them. The calls were made as follows: active = growth percent below 10; inactive = the rest.

Holding throughout (test): NCI-60 one-dose screen, 48 h (100 = growth as untreated, 0 = no growth, -100 = all killed)
The test system of one test is SK-MEL-2 melanoma. The conditions noted are these: 10 µM unless noted.
A further test has as its system EKVX NSCLC. The note with it: 10 µM unless noted.
The next test relates to SN12C renal. The note with it: 10 µM unless noted.
The next test has as its system UO-31 renal. The conditions noted are these: 10 µM unless noted.
Another test deals with TK-10 renal. The conditions noted are these: 10 µM unless noted.
For another test, the system named is ACHN renal. The note with it: 10 µM unless noted.
Another test concerns A498 renal. The note with it: 10 µM unless noted.
A further test concerns CCRF-CEM leukemia. The conditions noted are these: 10 µM unless noted.
Another test concerns MOLT-4 leukemia. The note with it: 10 µM unless noted.
A further test deals with SR leukemia. The conditions noted are these: 10 µM unless noted.
The subject of the next test is RPMI-8226 leukemia. The conditions noted are these: 10 µM unless noted.
Another test relates to OVCAR-8 ovarian. The conditions noted are these: 10 µM unless noted.
In a further test the test system is OVCAR-5 ovarian. The conditions noted are these: 10 µM unless noted.
The test system of a further test is OVCAR-4 ovarian. The note with it: 10 µM.
Another test concerns SK-OV-3 ovarian. The note with it: 10 µM unless noted.
The next test concerns IGROV1 ovarian. The conditions noted are these: 10 µM unless noted.
The subject of another test is OVCAR-3 ovarian. The conditions noted are these: 10 µM unless noted.
A further test relates to NCI/ADR-RES ovarian. The conditions noted are these: 10 µM unless noted.
Another test has as its system CAKI-1 renal. The note with it: 10 µM unless noted.
Another test relates to HS 578T breast. The note with it: 10 µM unless noted.

`COc1cc(C)cc2oc3oc(=O)c(C(=O)c4cc5cc(Br)ccc5o4)cc3c(=O)c12`: the growth in the test on SK-MEL-2 melanoma was 114%; in the test on EKVX NSCLC, 100%; with SN12C renal, 97.6%; in the test on UO-31 renal, 72.7%; in the test on TK-10 renal, 121%; in the test on ACHN renal, 95.8%. Besides, the growth in the test with A498 renal was 92.2%; with CCRF-CEM leukemia, 120%; with MOLT-4 leukemia, 106%; in the test with SR leukemia, 102%; with RPMI-8226 leukemia, 120%; in the test on OVCAR-8 ovarian it was 104%. For the same molecule, the growth in the test on OVCAR-5 ovarian was 98.9%; with OVCAR-4 ovarian, 110%; with SK-OV-3 ovarian, 114%; with IGROV1 ovarian, 92.8%; in the test on OVCAR-3 ovarian, 107%; in the test on NCI/ADR-RES ovarian, 110%.

As for `COc1ccc2nc3cc(Cl)ccc3c(Nc3ccc(O)c(CN4CCCC4)c3)c2c1`, the growth in the test on SK-MEL-2 melanoma is -57.6% (active); in the test on EKVX NSCLC it was 51.3%; in the test with SN12C renal, 47.8%; with UO-31 renal, -46.2% (active); in the test with TK-10 renal it was 10.2%; with CAKI-1 renal it was 8.96% (active). Besides, the growth with A498 renal was 62.3%; in the test on CCRF-CEM leukemia, -6.84% (active); in the test on MOLT-4 leukemia, 0.985% (active); in the test with SR leukemia, 0.0468% (active); with RPMI-8226 leukemia, -25.2% (active); in the test with OVCAR-8 ovarian, -2.17% (active). Moreover, the growth is 57.4% in the test on OVCAR-5 ovarian; -4.45% (active) with OVCAR-4 ovarian; 73.2% with SK-OV-3 ovarian; -26.3% (active) in the test with IGROV1 ovarian; -32.1% (active) in the test on OVCAR-3 ovarian; 3.27% (active) in the test with NCI/ADR-RES ovarian.

As for `CC1(C(=O)O)CCC(N)(C(=O)O)C1(C)C` (configuration not stated), the growth is 110% in the test with SK-MEL-2 melanoma; 112% in the test on EKVX NSCLC; 107% in the test on SN12C renal; 86.5% with UO-31 renal; 101% in the test with TK-10 renal; 114% in the test with CAKI-1 renal. Moreover, the growth is 87.7% with A498 renal; 89.7% with CCRF-CEM leukemia; 100% in the test on MOLT-4 leukemia; 105% with SR leukemia; 91.9% in the test with RPMI-8226 leukemia; 111% in the test on OVCAR-8 ovarian. The growth was 115% with OVCAR-5 ovarian; 104% in the test on OVCAR-4 ovarian; 97% in the test with SK-OV-3 ovarian; 108% in the test on IGROV1 ovarian; 102% with OVCAR-3 ovarian; 127% with HS 578T breast.

As to `COC(=O)[C@H](CC(C)C)NC(=O)NC(=O)NC(=O)CI`, the growth with SK-MEL-2 melanoma was 78.8%; in the test with EKVX NSCLC, 94.8%; in the test on SN12C renal, 76.5%; in the test on UO-31 renal, -76.3% (active); with TK-10 renal, 72.3%; in the test on CAKI-1 renal it was -69.2% (active). The growth in the test on A498 renal was 82.8%; with CCRF-CEM leukemia it was -46.3% (active); in the test on MOLT-4 leukemia, 4.18% (active); in the test with SR leukemia it was -51% (active); in the test with RPMI-8226 leukemia it was 61.6%; in the test on OVCAR-8 ovarian, 73.3%. Besides, the growth in the test with OVCAR-5 ovarian was 86.9%; in the test on OVCAR-4 ovarian, 59%; with SK-OV-3 ovarian it was 92.4%; with IGROV1 ovarian, 62%; in the test with OVCAR-3 ovarian, -74.1% (active); with HS 578T breast it was 106%. In addition, the growth in the test on NCI/ADR-RES ovarian was 92.2%.

With `O=C(CCN1CCCCC1)c1ccc(Cl)cc1`, the growth in the test with SK-MEL-2 melanoma was 104%; in the test on EKVX NSCLC, 101%; in the test with SN12C renal, 111%; with UO-31 renal it was 96%; in the test on TK-10 renal, 103%; with CAKI-1 renal it was 95.2%. Moreover, the growth with A498 renal was 79.5%; with CCRF-CEM leukemia, 93.6%; in the test on MOLT-4 leukemia it was 108%; in the test on SR leukemia, 112%; with RPMI-8226 leukemia, 85.8%; with OVCAR-8 ovarian, 113%. In addition, the growth with OVCAR-5 ovarian was 102%; in the test on SK-OV-3 ovarian it was 103%; in the test on IGROV1 ovarian it was 107%; in the test with OVCAR-3 ovarian, 106%; with HS 578T breast it was 108%; with NCI/ADR-RES ovarian, 114%.

For `C=C(C)[C@@H]1CC[C@]2(COCCCN)CC[C@]3(C)[C@H](CC[C@@H]4[C@@](C)(CCCNCCCN)[C@H](C(=C)C)CC[C@]43C)[C@@H]12`, the growth was -59.3% [100 µM] (active) with SK-MEL-2 melanoma; -60.8% [100 µM] (active) in the test with EKVX NSCLC; -52% [100 µM] (active) with SN12C renal; -79.8% [100 µM] (active) with UO-31 renal; -62.4% [100 µM] (active) with TK-10 renal; -77.1% [100 µM] (active) in the test on CAKI-1 renal. Also, the growth is -77% [100 µM] (active) in the test on A498 renal; -26.9% [100 µM] (active) in the test with CCRF-CEM leukemia; -31.6% [100 µM] (active) with MOLT-4 leukemia; 44.4% [100 µM] in the test with SR leukemia; -53.4% [100 µM] (active) in the test on RPMI-8226 leukemia; -56.7% [100 µM] (active) in the test on OVCAR-8 ovarian. Besides, the growth was -63.6% [100 µM] (active) in the test on OVCAR-5 ovarian; -60.4% [100 µM] (active) in the test with SK-OV-3 ovarian; -58.6% [100 µM] (active) in the test with IGROV1 ovarian; -53.3% [100 µM] (active) with OVCAR-3 ovarian; -39.2% [100 µM] (active) with HS 578T breast; -53.6% [100 µM] (active) in the test on NCI/ADR-RES ovarian.

Take `COC(=O)[C@]1(C)CC[C@]2(C)CC[C@]3(C)C(=CC(=O)[C@@H]4[C@@]5(C)CCC(=O)NC(C)(C)[C@@H]5CC[C@]43C)[C@@H]2C1`: the growth in the test on SK-MEL-2 melanoma was -83.2% [100 µM] (active); in the test with EKVX NSCLC, -45.1% [100 µM] (active); in the test with SN12C renal it was -81.1% [100 µM] (active); in the test with UO-31 renal it was -93.3% [100 µM] (active); in the test on TK-10 renal it was -26.3% [100 µM] (active); with CAKI-1 renal, -20% [100 µM] (active). Moreover, the growth in the test on A498 renal was -91.4% [100 µM] (active); with CCRF-CEM leukemia it was -25.4% [100 µM] (active); in the test with MOLT-4 leukemia, -20.7% [100 µM] (active); with SR leukemia, 32.7% [100 µM]; with RPMI-8226 leukemia, -44.5% [100 µM] (active); in the test on OVCAR-8 ovarian it was -39.8% [100 µM] (active). Further, the growth was -60.8% [100 µM] (active) with OVCAR-5 ovarian; -16.8% [100 µM] (active) in the test on SK-OV-3 ovarian; -55.5% [100 µM] (active) in the test on IGROV1 ovarian; -70.4% [100 µM] (active) with OVCAR-3 ovarian; -30.4% [100 µM] (active) in the test with HS 578T breast; -71.9% [100 µM] (active) with NCI/ADR-RES ovarian.
